Compound activity deposited in PubChem by several laboratories.
Shn3 inh set2: reduces Shn3 3'UTR luciferase signal in osteoblasts; Clone20 osteoblast Shn3 3'UTR firefly luciferase, 24 h; inhibition, % at 12.5 µM; 360,000 compounds, 0.52% hits; AID 588674;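 active = mean inhibition of at least 75% with every replicate also reaching 75%; inconclusive = mean inhibition at least 75% but some replicate below; inactive = mean inhibition below 75%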;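 note: 0% = median of neutral control wells and 100% = pilot-screen positive control compound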
LMP1 NFkB inh: inhibitors of Epstein-Barr LMP1-induced NF-kappaB reporter; 350,000 compounds, 0.69% hits; AID 504558; inhibition, % at 12.5 µM; LMP1-induced NF-kappaB luciferase reporter cells, luminescence; in the data active = inhibition above about 41%; inconclusive = no clear call, values can overlap the other calls;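 note: 0% = neutral control wells and 100% = reference inhibitor control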
697 NFkB inh: lowers PMA/ionomycin-induced NF-kB signal in 697 B cells. 697 B-cell NF-kB luciferase reporter, 16 h. inhibition, % at 4 µM. 330,000 compounds, 0.33% hits; in the data active = inhibition above about 35%
Gli-Sufu antag: Gli-Sufu pathway antagonism; Sufu-KO-LIGHT fibroblasts, Gli luciferase reporter luminescence; 340,000 compounds, 0.74% hits; inhibition, % at 5 µM; AID 588413;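 active = inhibition above about 55%, limit read from the data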;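 note: 0% = DMSO-treated cells and 100% = wells with medium but no cells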
MITF TRPM1 inh: reduces MITF-dependent TRPM1 promoter luciferase signal; SK-MEL-5 TRPM1 promoter luciferase, 24 h; inhibition, % at 12.5 µM; 330,000 compounds, 0.83% hits;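 active = mean inhibition across replicates of 60% or more, whatever share of single replicates reaches that level; inconclusive = some that reach 60%, reason not given; inactive = mean inhibition across replicates below 60%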
Jurkat NFkB inh: lowers PMA/ionomycin-induced NF-kB signal in Jurkat cells. 330,000 compounds, 0.53% hits. inhibition, % at 4 µM. AID 435003. PMA/ionomycin-induced NF-kB luciferase reporter, luminescence; in the data active = inhibition above about 50%
Gli antag conf: Gli-SUFU antagonism confirmation, single concentration; shares compounds with Gli-Sufu antag; Sufu-KO-LIGHT cells, Gli luciferase reporter, luminescence; inhibition, % at 5 µM; 2,500 compounds, 40% hits; AID 602428;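 active = mean inhibition at 5 µM reaching about 45%, limit read from the data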;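 note: plate controls were DMSO-treated cells for no effect and wells lacking cells for full effect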
SufuKO cytotox: cytotoxicity counter-screen for Gli-SUFU antagonists; shares compounds with Gli-Sufu antag; Sufu-KO-LIGHT cells cytotoxicity, ATP luminescence; cytotoxicity, % at 5 µM; 2,500 compounds, 32% hits;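 active = mean cytotoxicity at 5 µM above about 25%, limit read from the data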;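 note: cells exposed to compound overnight for roughly 16 to 18 hours; plate controls were DMSO wells with cells for no effect and medium without cells for full effect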
Wnt3a counter: Wnt3a reporter inhibition counter-screen; shares compounds with Gli-Sufu antag; Wnt-LIGHT cells, Wnt3a-driven luciferase reporter, luminescence; inhibition, % at 6.25 µM; 2,500 compounds, 20% hits;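 active = mean inhibition above about 25%, limit read from the data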
The depositor's hits bear a star; ? = inconclusive; . = no result shown. Hits are enriched below; roughly 2.3% of the tested compounds scored in any of these assays.

SMILES | Shn3 inh set2 | LMP1 NFkB inh | 697 NFkB inh | Gli-Sufu antag | MITF TRPM1 inh | Jurkat NFkB inh | Gli antag conf | SufuKO cytotox | Wnt3a counter
Cn1c(CNC(=O)c2ccco2)nnc1SCC(=O)Nc1ccc(Cl)cc1 | 6.5 | 0.0 | 18.5 | 97.3* | 13.6 | -2.0 | 24.0 | -9.2 | -11.8
COc1cc(CNCc2cc(OC)ccc2OC)cc(OC)c1 | 19.2 | 8.6 | -12.3 | 57.2* | -2.9 | 13.9 | 14.4 | 9.9 | -1.6
CCCCN(C)C1CCN(C(=S)Nc2cccc(SC)c2)CC1 | 5.8 | 6.2 | 5.5 | 10.2 | -3.2 | 1.6 | . | . | .
CC1=NCCN1S(=O)(=O)c1cc(Cl)ccc1Cl | -3.9 | 4.8 | 1.6 | 55.8* | 3.8 | 0.6 | 23.2 | 17.4 | -2.8
CNC(=O)CCN(Cc1ccco1)S(=O)(=O)c1ccc(OC)c(OC)c1 | -1.8 | 3.3 | -9.6 | 3.1 | 1.2 | -7.5 | . | . | .
CC(CCc1ccccc1)NC(=O)C1CC1 (stereo not drawn) | 11.8 | . | 0.9 | 60.9* | . | 4.1 | 5.7 | 7.8 | 5.9
CC1(C)CC(=O)C2=C(C1)OC(c1ccc(O)cc1)C(C#N)=C2N (stereo not drawn) | 0.4 | -1.7 | -9.1 | 50.9 | -2.1 | 1.4 | 10.6 | 2.4 | -6.4
Cc1cc(C)cc(NC(=O)C2CCC(CNC(=O)[C@@H]3Cc4ccccc4CN3)CC2)c1 (stereo partly drawn) | -4.7 | -0.7 | -0.2 | 56.9* | 14.6 | 11.2 | 17.8 | 10.6 | -59.4
COc1ccc(-n2c(=O)/c(=C\c3cccs3)s/c2=C(/C#N)C(=O)N2CCN(C)CC2)cc1 | 4.5 | -3.2 | 20.2 | 56.6* | 3.4 | -7.7 | 10.1 | 12.5 | -15.6
O=C(NCc1ccccc1CN1CCCC1)c1cccc(S(=O)(=O)N2CCOCC2)c1 | -6.0 | -8.5 | -5.2 | -4.1 | -16.3 | -23.6 | . | . | .
COc1ccc(-c2csc(NC(C)=O)n2)cc1OC | 6.2 | -6.7 | 6.0 | -5.6 | -21.8 | -7.4 | . | . | .
O=C(COc1ccc(Br)cc1)NCCCNC(=O)c1cccnc1 | -24.1 | -16.3 | -47.7 | 58.7* | -16.3 | 4.7 | 25.7 | -1.3 | -9.8
CCN1CCN(Cc2ccc(NC(=O)c3cc(NC(=O)c4ccc5n[nH]nc5c4)cc(OC)c3)cc2C(F)(F)F)CC1 | -26.8 | -18.5 | -4.4 | 26.3 | 2.3 | 0.1 | . | . | .
Cc1ccc(-c2c[n+](Cc3ccc(Cl)cc3)c3n2CCC3)cc1 | 47.8 | 13.1 | -9.3 | 79.4* | 35.5 | 23.7 | 81.5* | 33.3* | 19.0
O=C1Nc2c(Cl)cccc2C1=O | 15.2 | . | . | . | . | . | . | . | .
CCCCNCCCOc1cccc(Cl)c1Cl | -5.8 | -4.0 | 4.3 | 62.2* | -17.8 | -5.0 | 9.7 | 24.7 | -52.6
CC1=C(C(N)=O)C(c2cccnc2)n2nc(SCc3ccccc3Cl)nc2N1 (stereo not drawn) | -29.4 | 3.0 | -3.4 | 58.1* | 13.3 | -13.3 | 9.8 | 7.3 | -11.9
CNC(=O)CSc1nnc(COc2ccc([N+](=O)[O-])cc2)n1C | -3.6 | 0.4 | 15.2 | -8.1 | 1.8 | 15.4 | . | . | .
CCN1CCS/C1=C\C=C\C1=[N+](CC)CCS1 | 75.1 | 30.0 | . | 80.7* | 40.9 | . | 87.2* | 33.5* | 50.2*
O=C(Oc1ccccc1N1C(=O)C2CC=CCC2C1=O)c1ccc(Br)cc1 (stereo not drawn) | -13.5 | -8.4 | -15.1 | 52.1 | 10.8 | -2.7 | 16.9 | 11.2 | -16.3
O=C(CSc1nnc(-c2ccc3c(c2)OCO3)o1)Nc1c(F)cccc1F | 28.4 | -32.6 | -18.2 | -18.4 | -61.7 | -60.3 | . | . | .
COc1ccc(-c2noc(CCCCC(=O)N3CCN(c4cc(C)ccc4C)CC3)n2)cc1 | 92.0* | 36.9 | 30.9 | 67.9* | 52.8 | . | 72.9* | 28.4* | 29.5*
CN(C[C@H](Cc1ccccc1)N(C[C@@H](Cc1cccc2ccccc12)N(CCc1ccccc1)N=O)N=O)N=O | 14.0 | -9.5 | 0.0 | 4.1 | 18.6 | -1.7 | . | . | .
CCOC(=O)C1CCN(C(=O)CSc2cc(=O)n(CC)c3ccccc23)CC1 | 23.1 | 1.4 | 15.8 | 12.7 | 0.7 | -12.8 | . | . | .
CN1CCc2nc(NC(=O)c3cccc(OC(F)F)c3)sc2C1 | -13.2 | -0.7 | -29.2 | 68.5* | -43.9 | -36.2 | 10.2 | 11.2 | -101.4
SMILES | Shn3 inh set2 | LMP1 NFkB inh | 697 NFkB inh | Gli-Sufu antag | MITF TRPM1 inh | Jurkat NFkB inh | Gli antag conf | SufuKO cytotox | Wnt3a counter
Cc1ccc(NC(=O)CSc2n[nH]c(-c3ccco3)n2)c(C)c1 | 8.1 | -9.2 | -3.4 | 56.6* | 13.4 | -63.2 | 21.2 | -2.9 | -17.7
CC(CC(=O)N1CCN(c2cccc(Cl)c2)CC1)S(=O)(=O)c1ccc2c(c1)NC(=O)CO2 (stereo not drawn) | 89.1* | 21.7 | -49.7 | 58.7* | 25.2 | 16.4 | 51.0* | 20.3 | 0.2
CCOC(=O)N1CCN(C2=C(NS(=O)(=O)c3ccc(Br)cc3)C(=O)c3ccccc3C2=O)CC1 | -8.8 | -7.1 | . | . | . | . | . | . | .
CN1CCOC(c2ccccc2)c2ccccc2C1 (stereo not drawn) | -5.4 | 1.8 | 5.0 | 3.6 | -7.0 | 3.5 | . | . | .
O=C1NC(=S)S/C1=C\c1ccc2ccccc2c1 | -2.4 | -4.6 | -44.8 | -11.0 | -12.4 | -18.0 | . | . | .
O=C(CSc1cccc[n+]1[O-])CSc1cccc[n+]1[O-] | 15.0 | -4.5 | -0.1 | 56.2* | -0.8 | -15.1 | 15.4 | 9.7 | 0.5
CC(=O)c1c(C)[nH]c(C(=O)COC(=O)CN2C(=O)C3CCCCC3C2=O)c1C (stereo not drawn) | -2.8 | 0.9 | -8.4 | -2.5 | 9.7 | -14.7 | . | . | .
CCCCN(C)C(=O)c1ccc(Nc2nc(C(N)Cc3ccccc3)cs2)nc1 (stereo not drawn) | 13.9 | . | . | . | . | . | . | . | .
Cc1cccc(N2CCN(C(=O)CN3CCOc4ccccc43)CC2C)c1 (stereo not drawn) | -6.5 | 0.1 | 0.7 | 31.5 | . | 12.1 | . | . | .
O=C(c1cccs1)N1N=C(c2ccccc2)CC1c1ccc(O)cc1 (stereo not drawn) | -26.6 | -3.8 | -25.3 | 0.1 | 18.8 | -9.8 | . | . | .
CCCc1cc(=O)[nH]c(SCC(=O)NC2CC2)n1 | -4.1 | -1.6 | 7.6 | 52.0 | 3.6 | 3.3 | 10.2 | -2.7 | -3.0
COC(=O)c1cc(S(=O)(=O)N2CCC(c3ccccc3)C2)c[nH]1 (stereo not drawn) | 17.0 | 6.2 | 3.5 | 13.8 | -4.2 | 16.0 | . | . | .
O=C(c1cc2ccccc2cc1O)N1CCN(c2cccc(Cl)c2)CC1 | 6.7 | 7.0 | 0.7 | -6.1 | -2.0 | 1.8 | . | . | .
O=C(O)C1CSC2(c3ccc(F)cc3)CCC(=O)N12 (stereo not drawn) | 7.4 | -1.9 | -11.4 | -5.8 | 10.6 | -9.3 | . | . | .
